Experimental data: PubChem BioAssay (EPA / NIEHS)
Active and inactive are the calls of the source. Rule for the calls: active = hit-call score of the fitted dose curve at least 0.9, where 1 is the maximum; inactive = score below 0.9.

experiment: ATG_Oct_MLP_CIS: Attagene CIS-FACTORIAL HepG2 Assay for human Octamer-Binding Transcription Factor (Oct) (AID 2282993); conditions: HepG2 Attagene cis-factorial Oct reporter, mRNA; actives raise or lower the signal
Method: ATG_CIS is a cell-based, multiplexed-readout assay that uses HepG2, a human liver cell line, with measurements taken at 24 hours after chemical dosing in a 24-well plate.ATG_Oct_MLP_CIS is one of 52 assay component(s) measured or calculated from the ATG_CIS assay. It is designed to make measurements of mRNA induction, a form of inducible reporter, as detected with fluorescence intensity signals by Reverse transcription polymerase chain reaction (RT-PCR) and Capillary electrophoresis technology.Data from the assay component ATG_Oct_MLP_CIS was analyzed into 1 assay endpoint. This assay endpoint, ATG_Oct_MLP_CIS, was analyzed with bidirectional fitting relative to DMSO as the negative control and baseline of activity. Using a type of inducible reporter, measures of mRNA for gain or loss-of-signal activity can be used to understand the reporter gene at the transcription factor-level as they relate to the gene POU2F1. Furthermore, this assay endpoint can be referred to as a primary readout, because this assay has produced multiple assay endpoints where this one serves a reporter gene function. To generalize the intended target to other relatable targets, this assay endpoint is annotated to the dna binding intended target family, where the subfamily is POU domain protein.
Human liver HepG2 cells are transiently transfected with multiple reporter transcription units (MRTUs) in 6-well plates using FuGene 6 reagent (Roche; 3 ml FuGene/1 mg DNA). The MRTU constructs are regulated by a cis-regulating element (promoter). […] A major difference between the CIS and TRANS system is that in CIS activities of endogenous TFs are measured, whereas the TRANS assay evaluates changes in activities of exogenous, chimeric NR-Gal4 proteins. […] At the end of 24 hour incubation, total RNA was isolated using TriZol reagent (Invitrogen). The isolated RNA is then reverse-transcribed using oligo(dT) primer and Mo-MLV reverse transcriptase (Invitrogen) with DNAse I (Ambion) treatment for 30 min. The one-tenth of the produced cDNA was amplified by PCR using Taq DNA polymerase (Invitrogen) and two reporter sequence-specific primers. The PCR products were fluorescently labeled by primer extension with 6-arboxyfluorescein (6-FAM) 5'-labeled reporter sequence-specific primer (2 min at 95 C, 20 s at 68 C and 10 min at 72 C) and these products were digested with 5U of HpaI (New England Biolabs) for 2h at 37 C. The fragments were purified using Qiaquick PCR columns (Qiagen), analyzed on an ABI 3130xL genetic analyzer (Applied Biosystems) with peak positions identified by using a set of X-rhodamine (ROX)-labeled MapMarker1000 molecular weight standards (BioVentures). The raw capillary electrophoresis data was processed using Attagraph software (Attagene).

Compound	outcome	AC50
CCCCCCCC(=O)OCC(O)CO (stereo not given)	inactive	–
CC(=O)O[C@@H]1CC2CCC1(C)C2(C)C (stereo not given in full)	inactive	–
C[Si](C)(C)O[Si](C)(C)C	inactive	–
C1CCCCC1	inactive	–
CCOC(=O)[C@@H](C)Oc1ccc(Oc2nc3ccc(Cl)cc3o2)cc1	inactive	–
CCOC(=O)CCc1ccccc1	inactive	–
CSCCC=O	inactive	–
Cc1ccc(OC(=O)c2ccccc2O)cc1	inactive	–
CC(=O)O[C@H]1C[C@@H]2CC[C@@]1(C)C2(C)C	inactive	–
ClC(c1ccccc1)(c1ccccc1)c1ccccc1	inactive	–
CC(=O)c1c(C)c([N+](=O)[O-])c(C(C)(C)C)c([N+](=O)[O-])c1C	inactive	–
COc1ccc(CCO)cc1	inactive	–
COc1cc(C(C)C)ccc1C	inactive	–
O=C(O)CNc1ccccc1	inactive	–
CCCSc1ccc2nc(NC(=O)OC)[nH]c2c1	inactive	–
CCCCC(CC)COC(C)=O (stereo not given)	inactive	–
O=[N+]([O-])c1ccc(O)cc1C(F)(F)F	–	55.2 µM (active)
c1ccc2[nH]cnc2c1	inactive	–
CC(C)(C)C1=CC(=O)C(C(C)(C)C)=CC1=O	inactive	–
COC(=O)C=C(C)CCC=C(C)C	inactive	–

Compound	outcome	AC50
CCc1cc(Cc2cc(CC)cc(C(C)(C)C)c2O)c(O)c(C(C)(C)C)c1	–	16.3 µM (active)
C=CC(C)C#N (stereo not given)	inactive	–
O=C(CS)OCCOC(=O)CS	inactive	–
O=C(Nc1ccc([N+](=O)[O-])cc1)Nc1ccc([N+](=O)[O-])cc1 (tested in a mixture with another compound)	inactive	–
CS(=O)(=O)c1ccc(C2=C(c3ccccc3)C(=O)OC2)cc1	inactive	–
Cc1[nH]c(=O)c(C#N)cc1-c1ccncc1	inactive	–
CCCCCCCCC=CCCCCCCCC1=NCCN1CCO	inactive	–
C=C1CC[C@H](O)C/C1=C/C=C1\CCC[C@]2(C)[C@@H]([C@H](C)/C=C/[C@H](C)C(C)C)CC[C@@H]12	inactive	–
C=CCN(CC=C)CC=C	inactive	–
CC1(C)COCN1	inactive	–
CN1C(=O)c2ccccc2C1=O	inactive	–
CC(C)(C)OC(=O)c1ccc(O)cc1	–	100 µM (active)
CSc1c(Cl)c(Cl)c(Cl)c(Cl)c1Cl	–	139 µM (active)
CC(C)NCC(O)COc1ccc(CC(N)=O)cc1 (stereo not given)	inactive	–
COc1ccc(CCC(C)=O)cc1	inactive	–
CCc1ccc(O)cc1	inactive	–
CC(=O)c1ccccn1	inactive	–
CC(=O)OCCCc1ccccc1	inactive	–
O=C1OC[C@H](Cc2cccc(O)c2)[C@H]1Cc1cccc(O)c1	inactive	–
C=CC(=O)OCCCC	inactive	–
